# From PubChem BioAssay (EPA / NIEHS)
# “And” between values parts separate entries of the source, which are not always exact repeats. Equal entries are not always repeated. Results filed as inconclusive are left out. Some compounds were tested as several samples or in several runs, with calls that do not always agree. The source made the active and inactive calls. How the source made its calls: active means hit-call score of the fitted dose curve at least 0.9, where 1 is the maximum; inconclusive means response in the unintended direction; inactive means score below 0.9.
# Target: rat Peripheral-type Benzodiazepine Receptor (PBR), Tspo (gene 24230) (UniProt P16257)
# Test: NVS_MP_rPBR: NovaScreen (NVS) Membrane Protein Assay for rat Peripheral-type Benzodiazepine Receptor (PBR) (AID 2283335)
# Protocol: NVS_MP_rPBR is a biochemical, single-readout assay that uses extracted gene-proteins from Rat kidney membranes in a tissue-based cell-free assay. Measurements were taken 1 hour after chemical dosing in a 48-well plate.NVS_MP_rPBR is one of one assay component(s) measured or calculated from the NVS_MP_rPBR assay. It is designed to make measurements of radioligand binding, a form of binding reporter, as detected with scintillation counting signals by Filter-based radiodetection technology.Data from the assay component NVS_MP_rPBR was analyzed into 1 assay endpoint. This assay endpoint, NVS_MP_rPBR, was analyzed in the positive analysis fitting direction relative to DMSO as the negative control and baseline of activity. Using a type of binding reporter, loss-of-signal activity can be used to understand changes in the binding as they relate to the gene Tspo. Furthermore, this assay endpoint can be referred to as a primary readout, because the performed assay has only produced 1 assay endpoint. To generalize the intended target to other relatable targets, this assay endpoint is annotated to the transporter intended target family, where the subfamily is cholesterol transporter.
# Binding assays used specific radioligands (tritiated, iodinated) with non-radioactive competitive displacement ligands in agonist or antagonist protocols (as indicated) and various reference compounds and inhibitors to titrate specific binding to receptors and transporters. Most enzyme assays (CYPs, kinases, phosphatases, proteases, HDACs) used recombinant protein and specific substrates (fluorescence mostly, some colorimetric and radioactive) and inhibitors, followed by a biochemical separation of substrate and product. All assays for the biochemical HTS were initially run in duplicate at a single concentration (10 uM for CYP450 assays and 25 uM for all others). […] Each assay was run with positive and negative controls, and concurrent controls on every plate. The follow-up (secondary) screen tested active chemical-pairs in concentration series, as well as a few additional assays not tested in the primary screen, some selected negative inactives, and several cases re-run in the concentration series for confirmatory purposes.
# Sequence of rat Peripheral-type Benzodiazepine Receptor (PBR), Tspo (gene 24230) (P16257 whole entry, looked up): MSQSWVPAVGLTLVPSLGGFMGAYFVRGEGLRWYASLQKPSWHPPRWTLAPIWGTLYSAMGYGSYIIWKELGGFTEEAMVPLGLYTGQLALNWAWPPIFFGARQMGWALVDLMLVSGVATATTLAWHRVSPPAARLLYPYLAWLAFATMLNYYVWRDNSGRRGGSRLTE
SMILES,AC50,outcome
CCCN(CCC)C(=O)SCC,25 µM (active),inactive
COC(=O)CSc1cc(N=c2sc(=O)n3n2CCCC3)c(F)cc1Cl,–,inactive
CCCCOCCOCCOCc1cc2c(cc1CCC)OCO2,12.3 µM (active),–
CCOC(=O)COc1cc(-n2ncc(C(F)(F)F)c(C)c2=O)c(F)cc1Cl,0.806 µM (active),–
S=C(S)NCCNC(=S)S.[Mn+2].[S-]C([S-])=NCCN=C([S-])[S-].[Zn+2],–,inactive
CCCCCOC(=O)COc1cc(N2C(=O)C3=C(CCCC3)C2=O)c(F)cc1Cl,1.23 µM (active),–
CC(C)(c1ccc(O)cc1)c1ccc(O)cc1,6.73 µM (active) and 25 µM (active),inactive
S=C([S-])NCCNC(=S)[S-].[Mn+2],15.3 µM (active),–
CN(C)C(=O)Nc1ccc(Cl)c(Cl)c1,8.92 µM (active),–
N#CSCSc1nc2ccccc2s1,11.1 µM (active) and 9.24 µM (active),–
COc1nc(C)nc(NC(=O)NS(=O)(=O)c2ccccc2OCCCl)n1,21.8 µM (active) and 9.77 µM (active),–
CCCCCCC(C)OC(=O)COc1nc(F)c(Cl)c(N)c1Cl (stereo not drawn),3.75 µM (active),–
N[C@@H](Cc1cc(I)c(Oc2ccc(O)c(I)c2)c(I)c1)C(=O)O,9.05 µM (active) and 6.01 µM (active) and 8.66 µM (active),–
CCN(CC)C(=O)c1cccc(C)c1,8.73 µM (active),–
C=CCOC(Cn1ccnc1)c1ccc(Cl)cc1Cl (stereo not drawn),8.58 µM (active),–
CCNc1nc(N)nc(Cl)n1,–,inactive
Oc1ccc(C(c2ccc(O)cc2)C(Cl)(Cl)Cl)cc1,4.65 µM (active),–
CCCCC(CC)COC(=O)c1ccccc1C(=O)O (stereo not drawn),–,inactive
C#CCOC(=O)[C@@H](C)Oc1ccc(Oc2ncc(Cl)cc2F)cc1,–,inactive
CC1(C)C(C=C(Cl)Cl)C1C(=O)OCc1cccc(Oc2ccccc2)c1 (stereo not drawn),–,inactive
CCCCOC(=O)[C@@H](C)Oc1ccc(Oc2ccc(C(F)(F)F)cn2)cc1,–,inactive
